About 1,700 (0.89%) of roughly 190,000 compounds were called active. This is one part of a sample in which actives are shown more often than they occur. A number with no mark means an inactive call.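 How the source made its calls: active means inhibition above the mean inhibition across all screened compounds plus 3 SD (cut at about 44% in these data); inactive means the rest.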
assay: IL-6 driven STAT3 reporter inhibitors, primary screen, U3A cells, luciferase, luminescence, MLSCN library (AID 862); conditions: IL-6 STAT3-luciferase reporter, at 5.5 µM, hits give high values, host cell line lacks STAT1;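 further: 0% = DMSO only wells and 100% = 100 µM nifuroxazide control wells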

Row | SMILES | inhibition
1 | O=S(=O)(Nc1ccccn1)c1ccc(Oc2ccccc2)cc1 | -1.5%
2 | S=c1[nH]nc(Nc2ccccc2)s1 | 12%
3 | COc1ccc(C(=O)Nc2ccc(CN3CCOCC3)cc2)cc1 | -2.1%
4 | Nc1c(C(=O)O)cnn1-c1ccccc1 | -7.4%
5 | Cc1cc(C)c2nc(NC(=O)c3ccc4c(c3)OCO4)sc2c1 | 6.8%
6 | CC1=CC=CN2C1=NC(=O)CC2(C)C(=O)N(CC(=O)NC1CCCC1)c1ccccc1C (stereo unspecified) | 4.4%
7 | Cc1nc2ccccc2cc1O | -75.4%
8 | CCC(=O)/C=C1\Sc2ccccc2N1CC | 20.7%
9 | CCSc1nnc(NC(=O)c2ccc(C)cc2)s1 | 60.6% (active)
10 | CCOc1ccc(N2C(=O)Nc3ccccc3C2(O)C(=O)NCc2ccco2)cc1 (stereo unspecified) | 4.6%
11 | COc1cccc(NC(=O)Cn2c3ccccc3c3nc4n(c(=O)c32)CCS4)c1 | 12.7%
12 | COc1ccc(C2=Nc3cc(C)ccc3OC2)cc1 | 66.7% (active)
13 | O=C(CC(=O)Nc1ccc(Cl)c(Cl)c1)N/N=C/c1ccc(O)cc1 | -5%
14 | O=c1c2ccccc2nc2n1C1(CCCCC1)Cc1ccccc1-2 | -3.8%
15 | CCCCCCCCn1c2c(c(=N)c3c1CCC3)CCCC2 | 76.2% (active)
16 | COc1ccccc1CNC(=O)c1ccc(SC)cc1OC | 11.4%
17 | CCOc1ccc(NC(=O)CC2C(=O)N(c3ccccc3)C(=O)N2CCOC)cc1 (stereo unspecified) | -0.8%
18 | Cn1cccc1-c1nc2ccccc2n1C | 16.4%
19 | CCc1ccc2oc(-c3ccc(N)cc3)nc2c1 | 79.6% (active)
20 | O=C(Oc1ccccc1)c1ccc2nccnc2c1 | 2.6%
21 | CCOC(=O)C(=Cc1ccccc1OC)C(=O)OCC | 9.9%
22 | O=C(CN1CCN(c2ccccn2)CC1)N1CCc2ccccc21 | 1.6%
23 | c1ccc(-c2noc(-c3cccs3)n2)nc1 | 43.8% (active)
24 | CCOc1ccc(C(CC(=O)O)n2cnnn2)cc1OC (stereo unspecified) | 17.4%
25 | Cc1nc(CNS(=O)(=O)c2ccc(Oc3ccccc3)cc2)cs1 | 54% (active)
26 | Cc1ccc(-c2cc(C(=O)N/N=C/C=C/c3ccco3)c3ccccc3n2)cc1C | 46.8% (active)

Row | SMILES | inhibition
27 | Cc1ccc(-n2c(SCC(=O)N/N=C/C=C/c3ccccc3[N+](=O)[O-])nc3ccccc3c2=O)cc1 | 1.3%
28 | CC(C)(C)NCCCOc1ccc(Cl)cc1C(C)(C)C | -0.4%
29 | COc1ccc(/C=C/C2=CC(C)(C)NC(=S)N2)c(OC)c1 | 9.7%
30 | Cc1ccc(C(=O)Cc2nnc(C)s2)cc1 | -4.3%
31 | Cc1cccc(C)c1NC(=O)C1(N(C(=O)c2ccccn2)c2ccc(O)cc2)CCCCC1 | 0.2%
32 | Cc1ccc(NC(=O)Nc2nnc(-c3ccncc3)s2)cc1 | 9.8%
33 | c1ccc(C2CNCc3c2ccc2ccccc32)cc1 (stereo unspecified) | 3.3%
34 | Cc1ccccc1CN(c1ccc(C(=O)NCC2CCCO2)cc1)S(C)(=O)=O (stereo unspecified) | 1%
35 | CCCCCC(=O)Nc1ccc(-c2cn3cccnc3n2)cc1 | 11.1%
36 | COc1ccc(NC(=O)c2cc3nc(-c4ccccc4)cc(C)n3n2)cc1OC | 17.9%
37 | Cc1cccc(C(=O)OC(C)CN2CCN(C)CC2)c1 (stereo unspecified) | 6.7%
38 | CCOC(=O)CNc1nc2ccccc2n2c(C)nnc12 | 24.4%
39 | O=C(Nc1ccccc1Cc1ccccc1)c1ccc2c(c1)SC1=NS(=O)(=O)CCN12 | -8.5%
40 | CCn1c(/C=C/c2ccc([N+](=O)[O-])o2)nc2ccccc2c1=O | 25.7%
41 | CCCCOc1ccc(-c2nnc(-c3ccco3)o2)cc1 | 51.7% (active)
42 | N#Cc1nc(COc2ccc(-c3ccccc3)cc2)oc1NCc1cccnc1 | 45.2% (active)
43 | CCCCn1c(N)c(N(CC)C(=O)/C=C/c2ccco2)c(=O)[nH]c1=O | -5.6%
44 | CC(=O)NC(Cc1ccc(F)c(F)c1)C(=O)NC1CCN(c2nnnn2-c2ccccc2)CC1 (stereo unspecified) | 10.3%
45 | CN(/C(=N/S(=O)(=O)c1cccs1)c1ccccc1)c1ccc(O)cc1 | -3.2%
46 | Cc1ccc(Nc2ccccc2N)cc1 | 69.5% (active)
47 | COc1ccc(CCNC(=O)Cn2c(=O)n(CC3CCCO3)c(=O)c3ccccc32)cc1OC (stereo unspecified) | 10.4%
48 | Cc1ccccc1-n1nc(SCC(=O)O)sc1=S | 3.4%
49 | O=C(Nc1ccccc1C(=O)N1CCOCC1)c1ccc(CSc2ccccc2)cc1 | 24%
50 | Cc1ccc(CCCOC(=O)C[N+]2(C)CCCC2)cc1 | -9.5%
51 | N=C(N)SCc1cccc2ccccc12 | 47.8% (active)
